89 compounds from PubChem BioAssay AID2221 (Broad Institute, 2009) can be followed below.

SMILES strings stand for the structures. The whole screen tested about 290,000 compounds, of which about 2,200 (0.76%) were called active. Only a selection was taken, and actives are over-represented in it overall. Unmarked numbers belong to inactive results. Cut-off read from the data, not from the text of the source: active = inhibition above about 30%; inconclusive = no clear call, values can overlap the other calls; inactive = below that.

Chain of Protein RecA (Mycobacterium tuberculosis (strain ATCC 25618 / H37Rv)) (P9WHJ3 whole entry, looked up): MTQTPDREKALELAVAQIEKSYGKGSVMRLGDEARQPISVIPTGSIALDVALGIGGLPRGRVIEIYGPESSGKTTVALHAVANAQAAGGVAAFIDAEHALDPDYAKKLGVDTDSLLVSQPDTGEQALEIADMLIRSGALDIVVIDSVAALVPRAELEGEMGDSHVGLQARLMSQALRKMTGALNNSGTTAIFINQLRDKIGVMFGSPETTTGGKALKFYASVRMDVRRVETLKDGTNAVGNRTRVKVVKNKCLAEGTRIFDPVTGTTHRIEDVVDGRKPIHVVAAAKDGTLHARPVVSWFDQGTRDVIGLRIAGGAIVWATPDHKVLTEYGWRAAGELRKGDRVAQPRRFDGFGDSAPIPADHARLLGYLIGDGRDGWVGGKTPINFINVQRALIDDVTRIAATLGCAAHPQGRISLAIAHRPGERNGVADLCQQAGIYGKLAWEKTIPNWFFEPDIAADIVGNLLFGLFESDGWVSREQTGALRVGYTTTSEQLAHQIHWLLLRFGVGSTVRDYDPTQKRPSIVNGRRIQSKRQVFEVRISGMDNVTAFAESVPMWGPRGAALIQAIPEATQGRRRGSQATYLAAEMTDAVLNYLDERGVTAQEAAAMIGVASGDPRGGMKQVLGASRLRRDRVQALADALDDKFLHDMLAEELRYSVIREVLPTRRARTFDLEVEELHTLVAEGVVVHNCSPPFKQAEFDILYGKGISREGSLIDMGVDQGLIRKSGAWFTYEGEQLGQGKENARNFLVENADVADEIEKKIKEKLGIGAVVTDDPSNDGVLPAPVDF

This test concerns the target Protein RecA (Mycobacterium tuberculosis (strain ATCC 25618 / H37Rv)) (UniProt P9WHJ3). Kind of test: Mtb RecA intein splicing inhibitors, primary screen, biochemical, fluorescence, HTS (AID 2221).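 Note: 0% = vehicle wells and 100% = reference inhibitor control wells.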 The conditions noted are these: cell-free RecA intein splicing, active compounds read high, concentration not given here.
For `O=C(Nc1ccc(Cl)c(Cl)c1)c1ccccc1NC(=O)C1CC=CCC1C(=O)O` (centres undefined), the inhibition (usually the drop in the measured response relative to a control, in per cent) was 0.473%. As for `O=C(c1cccnc1)N1CCN(S(=O)(=O)c2cccs2)CC1`, the inhibition was -1.81%. As for `Cn1c2c(c(=O)n(C)c1=O)C(c1cccc(F)c1)C(C#N)=C(N)O2` (centres undefined), the inhibition was -1.55%. In the case of `Cc1ccc([N+](=O)[O-])c(OCCCNCC(C)O)c1` (centres undefined), the inhibition was -0.0235%. The same measure for `NNC(=O)C1CC(O)CN1S(=O)(=O)c1ccc(Cl)cc1` (centres undefined): 0.0391%. Turning to `CN(C)S(=O)(=O)c1ccc(C(=O)NCCN=C2NS(=O)(=O)c3ccccc32)cc1`, the inhibition is -1.53%. The same measure for `COc1ccc2c(c1)C(=C(C#N)C#N)C(=O)N2CCc1ccccc1`: 61.5% (active); for `COc1ccccc1N1CCN(S(=O)(=O)c2ccc(Cl)cc2)CC1`: 13.3%. The same measure for `CC(OC(=O)c1ccccc1OCc1ccc(Cl)cc1)C(N)=O` (centres undefined): -4.29%; for `O=C(N/N=C/c1ccc2c(c1)OCO2)C(=O)N1CCCC1`: -2.18%. Consider `CCOC(=O)c1sc(NC(=O)CCN2CCOCC2)c(C(=O)OCC)c1C`, for which the inhibition is 2.17%. The same measure for `CCOC(=O)c1ccc(NC(=O)c2cc(=O)[nH]c3ccccc23)cc1`: -5.09%. The result for `CCOc1c(Br)cc(/C=C2\C(=O)N(CCC#N)N=C2C)cc1OC` reads 89.5% (active); that for `O=C(c1nnc(-c2ccc(Cl)cc2)o1)C1CCCC1`, -10.3%. On to `Cc1csc(CN(C)C(=O)CC2C(=O)NCCN2CC(C)(C)C)n1` (centres undefined), for which the inhibition was -5.7%. The same measure for `Nc1nc(-c2ccccc2)cc(-c2ccccc2)n1`: 6.87%. `O=C(CCCN1C(=O)/C(=C/c2ccccc2)SC1=S)Nc1ccc(O)cc1`: the inhibition is 45.1% (active). For the compound `O=C(CSC1=NCCS1)Nc1nc(-c2ccccc2)cs1`, the inhibition is 37.4% (active). The result for `Cc1ccc(S(=O)(=O)N(Cc2cccc([N+](=O)[O-])c2)C(=O)N2CCN(C)CC2)cc1` reads 1.46%; that for `O=C(c1ccc[nH]c1=S)N1CCN(S(=O)(=O)c2ccc(Br)cc2Cl)CC1`, -3.23%. The result for `O=C(Oc1ccc(Br)cc1C(=S)N1CCOCC1)c1cccc([N+](=O)[O-])c1` reads 32.3% (active); that for `O=C(CN(C(=O)c1csnn1)c1cccc(Cl)c1)NC1CCCC1`, -3.49%; that for `Cc1ccccc1Nc1c([N+](=O)[O-])ccc2nonc12`, -1.72%. The same measure for `CCC(c1nnnn1Cc1ccco1)N(Cc1cc2cc(OC)ccc2[nH]c1=O)C1CCCCC1` (centres undefined): 30.6% (active); for `CSc1ccc(S(=O)(=O)NCC(=O)OCC(=O)NC2(C#N)CCCCC2)cc1[N+](=O)[O-]`: 1.65%; for `CCCc1nc2c([nH]1)C(c1cccnc1)C(C#N)=C(N)O2` (centres undefined): -1.72%. Regarding `Cn1cc(CCC(=O)NC2CC2)c2ccccc21`, the inhibition was -0.418%. Regarding `CCOc1ccccc1Nc1ccc2nonc2c1[N+](=O)[O-]`, the inhibition is 2.95%.

For the compound `NC(=O)C1CCN(C(=O)c2ccc(-c3ccccc3)cc2)CC1`, the inhibition was -3.02%.

As for `COc1ccc(NC(=O)C(NC(C)=O)C(=O)NCc2ccccc2Cl)cc1` (centres undefined), the inhibition is -12.2%. The result for `C[C@H](C(=O)CC(=O)OC(C)(C)C)[C@H](O)c1ccc(C(F)(F)F)cc1` reads 0.927%. The result for `COc1ccc(C2NC(=S)NC3=C2CCc2ccccc23)cc1OC` (centres undefined) reads 45.9% (active); that for `Cc1cc(C)c(C)c(S(=O)(=O)N[C@@H](C)C(=O)OC(C)C(=O)NC(N)=O)c1C` (some centres undefined), -2.04%; that for `COc1cc(C2C(C#N)=C(N)Oc3n[nH]c(-c4ccccn4)c32)cc(OC)c1OC` (centres undefined), 17.2%. The same measure for `NC(=O)C[C@@H]1NC(=O)CNC(=O)c2cc([N+](=O)[O-])cc(I)c2NCCC(C(N)=O)NC1=O` (some centres undefined): 1.58%; for `CC(=O)C1C(c2cccc(Oc3ccccc3)c2)NC(=O)NC1(O)C(F)(F)F` (centres undefined): -2.89%. Turning to `CC(=O)c1ccc(NC(=O)c2ccc3c(Cl)c4c(nc3c2)CCCC4)cc1`, the inhibition was -0.115%. The same measure for `O=C1COc2ccc(S(=O)(=O)Nc3ccc(OC(F)(F)F)cc3)cc2N1`: -0.276%; for `O=C(Nc1ccc(Cl)cc1)C1c2cccc[n+]2CC(=O)N1Cc1ccc2c(c1)OCO2` (centres undefined): 36.5% (active); for `Cc1n[nH]c(C)c1S(=O)(=O)N1CCCC(C(=O)Nc2ccc(Br)cc2)C1` (centres undefined): -13.2%.

As to `CCOC(=O)c1c(C)[nH]c(C)c1S(=O)(=O)N(C)CC(=O)Nc1ccccc1C`, the inhibition is -2.47%.

As for `COC(=O)c1cn(C(=O)c2ccc(Cl)cc2)c2ccccc12`, the inhibition is -1.64%.

Consider `CC(Oc1cc2oc(=O)c3c(c2cc1Cl)CCCC3)C(=O)NCc1ccncc1` (centres undefined), for which the inhibition was 0.148%. Consider `CCN1CCN(C(c2cccnc2)c2cc(Cl)c3cccnc3c2O)CC1` (centres undefined), for which the inhibition is 70% (active). On to `CCC(=C/c1sc2ccc3ccccc3c2[n+]1C)/C=C1\Sc2ccc3ccccc3c2N1C`, for which the inhibition is -0.0609%. The result for `COC(=O)c1sc(-c2ccc(C(C)(C)C)cc2)cc1NC(=O)/C=C/C(=O)O` reads 88.1% (active).

On to `Cc1cc(C(=O)CCl)c(C)n1CC1COc2ccccc2O1` (centres undefined), for which the inhibition is 40.6% (active). On to `O=C(c1cccc(N2CCCC2=O)c1)N1CCOCC1`, for which the inhibition is 2.18%. The result for `COc1ccc(-c2csc(Nc3ccc(O)cc3)n2)cc1` reads 33.3% (active). In the case of `CCOC(=O)c1c(C)nc(-c2ccccc2)nc1NC(=O)C(C)C`, the inhibition was -0.631%. With `Cc1nn(Cc2ccccc2)c(C)c1NS(=O)(=O)c1ccccc1`, the inhibition is 1.17%. Turning to `Cc1ccc(N(Cc2cc3ccccc3[nH]c2=O)C(=O)c2cccs2)cc1`, the inhibition was 0.4%.

`Cc1cc(C)n2nc(SCC(N)=O)nc2n1`: the inhibition was -1.48%. On to `O=S(=O)(c1cnccc1N1CCN(/N=C/c2ccc(Br)cc2)CC1)N1CCCCC1`, for which the inhibition is -5.35%. `O=C(N/N=C/c1c(Cl)[nH]c2ccccc12)c1sc2ccccc2c1Cl`: the inhibition is 3.69%.

Turning to `Cc1nn(-c2ccc([N+](=O)[O-])cc2)c(N)c1-c1ccccc1`, the inhibition is 0.233%.

`CCN(C(=O)CSc1nnc(-c2ccc(OC(F)F)cc2)n1N)C1CCS(=O)(=O)C1` (centres undefined): the inhibition is -2.58%.

Turning to `COc1ccc(NC(=O)CCCNC(=O)Cn2cnc3sc4c(c3c2=O)CCCC4)cc1OC`, the inhibition is 1.78%. As for `C=CCOc1c(Br)cc(/C=N\n2nnnc2N)cc1OC`, the inhibition was 1.44%. Consider `COc1ccc(C(=O)NNC(=S)NC(=O)c2ccccc2)cc1`, for which the inhibition was 7.5%. On to `CN(C)c1ccc(C=NCCc2ccc(S(N)(=O)=O)cc2)cc1`, for which the inhibition was -4.96%. Consider `COc1ccc2cc1Oc1ccc(cc1)C[C@H]1c3cc(c(OC)cc3CCN1C)Oc1c(O)c(OC)cc3c1[C@H](C2)N(C)CC3`, for which the inhibition is -4.49%. The result for `Cc1ccc(OCCCn2c(=O)oc3ccccc32)cc1` reads 2.53%; that for `Cc1[nH]n(-c2cccc(Cl)c2)c(=O)c1-c1ccc(Cl)cc1`, 8.51%; that for `O=C(CSc1nc2ccccc2c(=O)[nH]1)Nc1nc(-c2ccc(Br)cc2)cs1`, 1.49%.

For `COc1ccc(-c2nnc(SC(=O)N3c4ccccc4Sc4ccccc43)o2)cc1`, the inhibition was 46.6% (active).

In the case of `CCC(C)[C@H](NC(=O)N1CCn2c1nc1ccccc12)C(=O)NCc1ccc(OC)cc1` (some centres undefined), the inhibition is 2.07%.

In the case of `C[C@]12C=CC(=O)C=C1CC[C@@H]1[C@@H]2C(=O)C[C@@]2(C)[C@H]1CC[C@]2(O)C(=O)CO`, the inhibition is 1.39%. As to `CC(=O)Oc1ccc(N(C(C)=O)S(=O)(=O)c2ccc3ccccc3c2)cc1Br`, the inhibition was 36.3% (active). The same measure for `CCOc1ccc(C2NC(=S)NC3=C2CCc2ccccc23)cc1` (centres undefined): 15%; for `CCOc1ccc(C(CC(=O)O)NC(=O)Cc2ccccc2)cc1OC` (centres undefined): -1.09%; for `CC(C)OC(=O)CN1C(=O)C(=O)c2ccccc21`: 40% (active). The result for `COc1cccc(NC(=O)CN(C)C(=O)c2ccccc2CCc2ccccc2)c1` reads 5.79%.

As to `COc1cc(C(F)(F)F)nc2c(Br)c(C(C)(C)C)nn12`, the inhibition was 0.549%. The result for `O=C(Nc1ccccc1Cl)/C(Cl)=C(\Cl)S(=O)c1ccccc1` (centres undefined) reads 97% (active); that for `CCc1cccc(NC(=O)CCC(=O)O)c1`, -2.03%; that for `CC(=O)n1c(C=Nc2ccccc2)c(O)c2ccccc21`, -25.1%. The result for `CCNC(=O)CSc1nc(-c2ccccc2)cs1` reads 0.44%; that for `COc1ccc(-c2nnc(SCC(=O)Nc3cccnc3Cl)n2C)cc1`, -0.381%; that for `Cc1cccc(NC(=O)c2nc[nH]c2C(=O)NCC(=O)OCc2ccccc2)c1`, -3.32%. The result for `CCC(C)N(C(=O)Cn1nc(C)c([N+](=O)[O-])c1C)C1CCS(=O)(=O)C1` (centres undefined) reads 2.19%; that for `COc1ccc2c(c1O)-c1cccc3c1[C@@H](C2)N(C)CC3`, -6.28%; that for `CN(c1ccccc1)c1ccc([N+](=O)[O-])c2nonc12`, 63.5% (active). Consider `CC(CNc1ccc([N+](=O)[O-])c2cccnc12)Nc1c([N+](=O)[O-])cc(C(F)(F)F)cc1[N+](=O)[O-]` (centres undefined), for which the inhibition was 1.36%. For the compound `CC(C)[C@H](NC(=O)OCc1ccccc1)C(=O)OCc1ccccc1`, the inhibition is 7.54%.

For the compound `NC(=O)CC[C@@H]1NC(=O)[C@H](CO)NC(=O)c2cc([N+](=O)[O-])cc(I)c2NCC[C@@H](C(N)=O)NC1=O`, the inhibition was 30.3% (active). As for `COc1ccc(C2CC(c3cccs3)Nc3nnnn32)cc1` (centres undefined), the inhibition was 2.29%. The same measure for `CN(C)c1ccc(NC(=O)c2ccncc2)c2ccccc12`: 32.8% (active); for `ClC1(Cl)CC1CSc1ncn[nH]1` (centres undefined): -0.379%.
